# Screening data deposited in PubChem by National Center for Advancing Translational Sciences (NCATS).
# This is a sample that favours compounds with a hit; in the whole collection about 14% have one here.
# HADH2 inhib: inhibitors of human HADH2 dehydrogenase | hit rate 3.4% among 73,000 | Potency, µM (titrated, usually from 57.1 µM), hits mostly inhibitors | AID 886 | Q99714 | recombinant HADH2, NADH fluorescence, beta-hydroxybutyryl-CoA; note: nearly all actives have a fitted effect of over 60% in size
# Target sequence (Q99714 whole entry, looked up, one chain of several): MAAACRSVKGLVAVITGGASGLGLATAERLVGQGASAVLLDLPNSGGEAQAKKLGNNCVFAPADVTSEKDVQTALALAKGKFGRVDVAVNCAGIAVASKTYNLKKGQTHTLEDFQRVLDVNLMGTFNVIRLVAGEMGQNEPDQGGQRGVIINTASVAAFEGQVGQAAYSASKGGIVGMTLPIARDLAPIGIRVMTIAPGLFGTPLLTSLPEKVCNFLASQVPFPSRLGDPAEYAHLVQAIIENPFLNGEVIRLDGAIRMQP
#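 Activity measured as NADH fluorescence gain (360/450 nm), taken as the change between first and last reads of a 4-min kinetic run. Conditions: pH 9.0 Tris buffer, 20 nM E. coli-expressed His-tagged enzyme, 1 mM NAD+, 90 uM beta-hydroxybutyryl-CoA; 15-min compound preincubation.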
# AID923: qHTS Assay for Allosteric/Competitive Inhibitors of Caspase-1: Spectroscopic Profiling in AFC Spectral Region | Potency, µM (doses to about 57.5 µM), most hits filed as activators | compound fluorescence, AFC spectral region (405/520 nm) | hit rate 1.1% among 75,000
#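 Compound autofluorescence profiled at 405 nm ex/520 nm em during kinetic caspase 1 run (50 nM enzyme, 5 uM Ac-WEHD-AFC, HEPES pH 7.5, 10 mM DTT). Titration up to 57 uM; baseline from regression intercept, normalized to AFC standard curve.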
# 4MU fluor: compounds fluorescent in 4-MU spectral region; max dye-equivalent concentration, M; compound autofluorescence, 340/450 nm, 4-MU equivalents; active compounds read high; hit rate 11% among 59,000; in the data active = max dye-equivalent concentration above about 10 nM; inconclusive = mostly about 1.1 nM to 9.6 nM
#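 Compounds in 100 mM Tris, pH 8.0, sat 15 min at room temperature before fluorescence was read at 340 nm excitation/450 nm emission; a per-plate six-point 4-MU standard curve converted signals to dye-equivalent concentration at each compound concentration.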
# HSD17B inhib: inhibitors of human HSD17B10 dehydrogenase; Potency, µM (top dose mostly 57.1 µM), actives largely listed as inhibitors; hit rate 7.6% among 75,000; AID 893; recombinant HSD17B10, NADH fluorescence kinetic;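 note: the protocol describes HADH2 (HSD17B10) and not the HSD17B4 of the title; nearly all actives have a fitted effect of over 70% in size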
#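 Activity followed as NADH fluorescence increase (ex 360, em 450 nm) every 30 seconds for 4 min, using final 90 uM beta-hydroxybutyryl CoA and 1 mM NAD+. Recombinant His-tagged enzyme, 20 nM, pH 9.0 Tris buffer, 15 min compound preincubation.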
# CRE-bla Fsk: alters forskolin-stimulated CRE reporter signaling in CHO cells | CHO CRE-bla reporter (cAMP response element driving beta-lactamase), forskolin EC10, beta-lactamase ratio | Potency, µM (top dose mostly 38.2 µM), usual class: activators | hit rate 2.5% among 71,000; active = well fitted activation curve with a large enough effect in the signal ratio, with a control signal flat, not every such curve was filed as active; inconclusive = small, poorly fitted or top-dose-only effect, or effect the other way, or a change in a side signal; the % refers to the signal ratio
#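 Modulation of forskolin signalling: compounds in titration series added with EC10 NKH 477 to CHO cells carrying a CRE-driven beta-lactamase reporter, 3 h, 37C. CCF4 FRET ratio (460/530 nm, ex 405 nm) gives %activity and AC50.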
# A350 autofl: compounds fluorescent in Alexa 350 spectral region; Compound autofluorescence, 340/450 nm, Alexa 350 dye-equivalents; active compounds read high; max dye-equivalent concentration, M; hit rate 11% among 59,000; AID 590; in the data active = max dye-equivalent concentration above about 10 nM; inconclusive = mostly about 1.1 nM to 9.6 nM
# Numbers stand for hits; . = inactive; ? = inconclusive; / = no result shown; [ ] = remark or other dose. Unless noted, calls come from the whole dose curve; as a rule, active = well fitted curve in the direction sought with a large enough effect; inconclusive = small, poorly fitted or top-dose-only effect, or another doubt; inactive = no such curve, though single readings can be large; an effect the other way counts as inactive or inconclusive.
SMILES,HADH2 inhib,AID923,4MU fluor,HSD17B inhib,CRE-bla Fsk,A350 autofl
O=c1cc(-c2ccc(O)c(O)c2)oc2cc(O[C@@H]3O[C@@H](CO)[C@@H](O)[C@@H](O)[C@H]3O)cc(O)c12,?,/,.,/,.,.
Cc1cccc(NC(=O)CSc2nnc(CSc3nc(C)cc(C)n3)n2Cc2ccco2)c1,.,.,.,.,.,.
N#Cc1c(N)sc(=S)c2c1CCCC2,.,.,?,25µM,.,1.4e-08M
CC(C)c1ccc(/C(C(=O)O)=C(\O)C(=O)O)cc1,.[11.4 µM],.[11.5 µM],.,.[11.4 µM],.[7.6 µM],.
CC1(C)Cc2c(sc3ncn4nnnc4c23)CO1,/,/,.,/,/,.
CCOC(=O)c1c(NC(=O)CC)sc(C(C)=O)c1C,?,.,.,.,13µM,.
Cc1sccc1C1C(C#N)=C(N)SC(N)=C1C#N,/,/,1.2e-08M,/,/,1.5e-08M
O=c1[nH]c(=O)n([C@@H]2O[C@H](CO)[C@@H](O)[C@H]2O)cc1F,/,.,/,.,/,/
COC(c1ccccc1Br)C(C)/C=C/CCO (centres undefined),.[11.4 µM],.[11.5 µM],/,.[11.4 µM],/,/
COc1cc(-c2cc(OC)c3c(C)oc(C)c3c(=O)c2)ccc1O,?,.,.,?,.,.
COc1ccc2[nH]c(=O)c(CN(C)C(=O)c3ccncc3)cc2c1,.,.,1.4e-07M,32µM,.,1.8e-07M
CS(=O)(=O)c1nc(-c2cccs2)cc(C(F)(F)F)n1,12.6µM,.,1.07e-07M,25.1µM,?,1.12e-07M
FC(F)Sc1nnc(-c2cccs2)n1-c1ccccc1,.,.,.,.,.,.
c1ccc2c(-c3ccncc3)c[nH]c2c1,?,.,.,.,?,.
COc1ccc2c(c1)c(CC(=O)O)c(C)n2Cc1ccc(Cl)cc1,.,.,.,.,.,.
COc1ccc(S(=O)(=O)NCC(=O)N(CC(=O)NCC2CCCO2)c2ccccc2C)cc1 (centres undefined),.,.,.,.,.,.
COc1ccc(-c2ccc(S(=O)(=O)N3CCOCC3)cc2)cc1,?,.,.,25µM,.,.
CCOC(=O)c1cnc(SCC(=O)Nc2sc(C)c(C)c2C#N)nc1N,.,.,.,.,.,.
COC(=O)c1ccc(C(NC(=O)OCc2ccccc2)/C(=C/[C@@H](C)C(=O)NCc2ccc(OC)c(OC)c2)c2cccnc2)cc1 (some centres undefined),.,.,/,.,.,/
CC1=C(C(=O)Nc2ccccc2)C(c2ccc3c(c2)OCO3)C2=C(CCCC2=O)N1 (centres undefined),.,.,1.19e-07M,?,.,1.48e-07M
O=C(Nc1ccc2c(c1)OCO2)c1cccc2c1C(=O)N(C1CCCCC1)C2,.,.,?,?,.,2e-08M
COc1cc(OC)c2cc(-c3ccncc3)cnc2c1,31.6µM,.,/,31.6µM,5.01µM,/
COc1ccc(CCNc2nnc(Sc3nnnn3-c3ccccc3)s2)cc1OC,.,.,.,.,10µM,.
Cc1sc2ncnc(OCC(=O)NCC3CCCO3)c2c1C (centres undefined),.,.,.,.,.,.
COCC(=O)N(C)c1nnc(-c2cnc(C)cn2)s1,?,.,?,31.6µM,.,?
SMILES,HADH2 inhib,AID923,4MU fluor,HSD17B inhib,CRE-bla Fsk,A350 autofl
COc1cc2c(C#N)c(N3CCc4ccccc4C3)nc(N)c2c(N)n1,.,.,1.88e-08M,25.1µM,0.631µM,2.44e-08M
Cc1ccc(NC(=O)CSCC(N)=O)cc1C,.,.,5.8e-07M,25µM,?,5.2e-07M
CCc1ccc(C2CC(=O)N3CN(c4ccccc4)CSC3=C2C#N)cc1 (centres undefined),0.63µM,.,/,7.9µM,.,/
COCc1cc(C)nc(NC2CCCCC2)c1C#N,.,.,8.4e-07M,25.1µM,.,1e-06M
Cc1cc(C)n(-c2ccc(C(=O)Nc3nnc(C4CC4)s3)cc2)n1,.,.,.,.,.,.
CC(=O)c1ccc(N2CCN(C(=O)C3CCCN(S(=O)(=O)c4cnc[nH]4)C3)CC2)cc1 (centres undefined),.,.,?,?,?,1.1e-08M
CCOC(=O)c1cc2c(ccn2-c2ccc(F)cc2)n1CC(=O)N1CCN(C(=O)c2ccco2)CC1,.,.,.,32µM,?,.
CCOc1ccc(-c2nc(CSc3nncs3)cs2)cc1OC,.,.,.,?,5µM,.
Cc1cc(C)nc(N2CCC(CNC(=O)CCc3ccccc3)CC2)n1,.,.,.,31.6µM,.,.
O=C(OCC(=O)N1CCN(C(=O)c2ccco2)CC1)c1ccccc1C(=O)c1ccccc1,.,.,.,.,.,.
CC(C)CC(C(=O)Nc1oc(-c2ccco2)c(-c2ccco2)c1C#N)N1C(=O)c2ccccc2C1=O (centres undefined),13µM,.,.,2.5µM,.,.
CCCN1Cc2cccc(C(=O)Nc3ccc4c(c3)OCO4)c2C1=O,.,.,.,.,?,?
O=C1[C@H]2[C@H]3[C@H](O)[C@H](O)C/C(=N/OC[C@@H](O)COCc4ccco4)[C@@H]3CC[C@@H]2C(=O)N1Cc1ccc2c(c1)OCO2,.[11.4 µM],.[11.5 µM],/,.[11.4 µM],/,/
CN1CCc2cc(Cl)c(O)cc2[C@@H](c2ccccc2)C1,?,.,/,.,?,/
O=C(OCC(=O)N1CCN(C(=O)c2ccco2)CC1)c1cc(-c2ccccc2)nc2ccccc12,.,.,3.6e-08M,25µM,?,4.9e-08M
Cc1nnc(SCCn2c(N3CCN(c4ccccc4)CC3)nc3c2c(=O)n(C)c(=O)n3C)s1,.,.,/,12.6µM,?,/
CCCCSc1nnc2nc(C)cc(C)n12,.,.,.,.,.,.
CN1CCN(C(=O)CSc2nc(-c3cccs3)ccc2C#N)CC1,/,/,2.6e-07M,/,/,2.9e-07M
O=C(O)c1cc(=O)cc(C(=O)O)[nH]1,.,.,.,.,.,.
CCN1CCCC1CNC(=O)c1nn(-c2ccc(C)cc2)c(=O)c2c1c1ccccc1n2C (centres undefined),.,.,?,?,.,?
Nc1nc(SCc2ccc([N+](=O)[O-])cc2)c2ncn([C@@H]3O[C@@H](CO)[C@@H](O)[C@H]3O)c2n1,.,.,.,.,.,.
OCCCCNc1cccc2ccccc12,32µM,.,2.3e-07M,25µM,.,1.8e-07M
N#Cc1cccc(NC(=O)N2CC[C@@]3(CCCN(C(=O)c4csnn4)C3)C2)c1,.,.,.,.,.,.
O=c1/c(=C/c2ccccn2)sc2nc3ccccc3n12,.[11.4 µM],.,/,.,?,/
NS(=O)(=O)c1ccc(CCNc2nc(CN3CCOCC3)nc3sc4c(c23)CCC4)cc1,.,.,1.04e-08M,?,.,1.45e-08M
SMILES,HADH2 inhib,AID923,4MU fluor,HSD17B inhib,CRE-bla Fsk,A350 autofl
CNC(=O)Nc1ccccc1C(=O)NCc1ccccc1,.,.,.,.,.,.
CCn1c(C)nc2cc(C(=O)OCCC(F)(F)F)ccc21,.,.,.,.,.,.
Cc1nc(NCc2ccccc2)c2nc(-c3ccccc3)n(CCCN(C)C)c2n1,?,.,/,25.1µM,.,/
N#CCSC1=Nc2ccccc2C2=NC(CCC(=O)N3CCN(c4ccccc4)CC3)C(=O)N12 (centres undefined),?,.,1.2e-08M,.,.,1.24e-08M
CCc1cc(=O)oc2cc(C)c(CN3CCCCC3)c(O)c12,/,/,.,/,/,?
CS/C(=N\S(=O)(=O)c1cccs1)NC(=O)CSc1nc2ccccc2s1,13µM,.,.,4µM,.,.
COc1ccccc1/C=c1\sc2nc(-c3ccco3)nn2c1=O,?,.,1.89e-08M,25.1µM,.,2.27e-08M
CC(C)C1=C[C@@]23CC[C@@H]4[C@](C)(CCC[C@@]4(C)C(=O)O)[C@@H]2C[C@@H]1[C@@H](C(=O)O)[C@@H]3C(=O)O,.[11.4 µM],.[11.5 µM],.,.[11.4 µM],.[7.6 µM],.
